PMC7862700, “An all-to-all approach to the identification of sequence-specific readers for epigenetic DNA modifications on cytosine”

Legend:
Assay in all cases: DAPPL (digital affinity profiling via proximity ligation, sequencing); 10 mM Tris-HCl pH 7.5, 50 mM NaCl, 1 mM DTT, 4% glycerol, room temperature, 30 min; GST-TFs on glutathione beads, 16-mer random dsDNA library, 0.1% formaldehyde crosslink after washing; high values mean tight binding
[1] = target: T1, FEV (Homo sapiens, UniProt Q99581 1-238); settings: protein: recombinant; tags: N-terminal GST; dsDNA, one strand shown
T1 sequence: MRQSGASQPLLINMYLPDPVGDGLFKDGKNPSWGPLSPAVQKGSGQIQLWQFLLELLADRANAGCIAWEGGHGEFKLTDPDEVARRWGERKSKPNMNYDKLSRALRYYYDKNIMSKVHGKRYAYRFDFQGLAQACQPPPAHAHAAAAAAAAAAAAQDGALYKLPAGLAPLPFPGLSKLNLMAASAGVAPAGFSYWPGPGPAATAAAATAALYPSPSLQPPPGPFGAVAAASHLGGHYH
Method in brief: (§1)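 Beads coated with glutathione captured GST-fused human transcription factors that had been expressed in yeast, and the factors were then given DNA barcodes and pooled with a tag-only sample. The pools were incubated with 200 nmole of a random double-stranded 16-mer DNA library in Tris/NaCl/DTT/glycerol buffer for 30 min at room temperature, washed, crosslinked with 0.1% formaldehyde and proximity-ligated with BsaI/T4 ligase at 37 °C for 1 h. PCR amplification and Illumina NextSeq500 sequencing came last. Binding signal is each hexamer's read frequency for a factor divided by its frequency for the tag-only sample.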

[2] = target: ETV5 (Homo sapiens, UniProt P41161 1-510); settings: protein: recombinant; tags: N-terminal GST; dsDNA, one strand shown
Method in brief: as §1

[3] = target: HSF1 (Homo sapiens, UniProt Q00613 1-529); settings: protein: recombinant; tags: N-terminal GST; chain copies: 3; dsDNA, one strand shown
Method in brief: as §1

[4] = target: T2, SPIC (Homo sapiens, UniProt Q8N5J4 1-248); settings: protein: recombinant; tags: N-terminal GST; dsDNA, one strand shown
T2 sequence: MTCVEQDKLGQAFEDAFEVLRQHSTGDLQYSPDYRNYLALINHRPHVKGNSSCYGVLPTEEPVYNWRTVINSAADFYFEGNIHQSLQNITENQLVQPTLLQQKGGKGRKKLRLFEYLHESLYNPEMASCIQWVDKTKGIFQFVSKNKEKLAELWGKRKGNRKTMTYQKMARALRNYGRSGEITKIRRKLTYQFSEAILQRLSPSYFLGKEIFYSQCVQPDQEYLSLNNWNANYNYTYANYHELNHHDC
Method in brief: as §1

[5] = target: ELF4 (Homo sapiens, UniProt Q99607 1-663); settings: protein: recombinant; tags: N-terminal GST; dsDNA, one strand shown
Method in brief: as §1

[6] = target: T3, ELK4 (Homo sapiens, UniProt P28324-2 1-405); settings: protein: recombinant; tags: N-terminal GST; dsDNA, one strand shown
T3 sequence: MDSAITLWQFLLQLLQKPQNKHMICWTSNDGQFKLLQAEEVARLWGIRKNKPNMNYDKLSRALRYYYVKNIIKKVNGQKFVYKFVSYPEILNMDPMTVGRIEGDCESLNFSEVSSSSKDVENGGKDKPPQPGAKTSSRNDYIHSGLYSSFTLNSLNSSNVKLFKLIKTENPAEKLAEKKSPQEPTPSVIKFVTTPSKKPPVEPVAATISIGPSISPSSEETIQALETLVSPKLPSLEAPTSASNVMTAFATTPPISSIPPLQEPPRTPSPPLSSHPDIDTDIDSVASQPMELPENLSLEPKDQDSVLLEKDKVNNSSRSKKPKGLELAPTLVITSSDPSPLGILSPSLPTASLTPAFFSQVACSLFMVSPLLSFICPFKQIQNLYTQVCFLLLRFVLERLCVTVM
Method in brief: as §1

[7] = target: T4, ETV2 (Homo sapiens, UniProt O00321 1-342); settings: protein: recombinant; tags: N-terminal GST; dsDNA, one strand shown
T4 sequence: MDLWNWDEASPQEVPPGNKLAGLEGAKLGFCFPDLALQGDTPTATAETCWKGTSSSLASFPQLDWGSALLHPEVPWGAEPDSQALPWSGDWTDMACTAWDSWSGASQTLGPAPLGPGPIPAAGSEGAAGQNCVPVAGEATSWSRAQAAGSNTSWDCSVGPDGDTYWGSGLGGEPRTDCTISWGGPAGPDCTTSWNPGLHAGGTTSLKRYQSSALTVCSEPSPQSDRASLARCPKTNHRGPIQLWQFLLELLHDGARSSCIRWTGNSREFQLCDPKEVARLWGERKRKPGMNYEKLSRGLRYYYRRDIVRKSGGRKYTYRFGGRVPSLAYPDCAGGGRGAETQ
Method in brief: as §1

[8] = target: T5, ELF3 (Homo sapiens, UniProt P78545 1-371); settings: protein: recombinant; tags: N-terminal GST; dsDNA, one strand shown
T5 sequence: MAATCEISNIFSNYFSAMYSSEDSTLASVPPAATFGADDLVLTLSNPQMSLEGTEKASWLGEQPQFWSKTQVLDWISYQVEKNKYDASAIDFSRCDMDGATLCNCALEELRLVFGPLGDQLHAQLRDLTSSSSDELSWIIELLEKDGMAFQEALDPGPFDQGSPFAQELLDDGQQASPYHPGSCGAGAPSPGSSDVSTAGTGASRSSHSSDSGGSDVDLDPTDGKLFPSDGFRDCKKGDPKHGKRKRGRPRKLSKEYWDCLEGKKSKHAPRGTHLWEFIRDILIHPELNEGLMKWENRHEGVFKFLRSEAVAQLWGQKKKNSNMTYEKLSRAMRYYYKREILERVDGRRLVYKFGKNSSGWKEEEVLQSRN
Method in brief: as §1

[9] = target: CRX (Homo sapiens, UniProt O43186 1-299); settings: protein: recombinant; tags: N-terminal GST; dsDNA, one strand shown
Method in brief: as §1

[10] = target: ETV1 (Homo sapiens, UniProt P50549 1-477); settings: protein: recombinant; tags: N-terminal GST; dsDNA, one strand shown
Method in brief: as §1

[11] = target: T6, ERF (Homo sapiens, UniProt P50548 1-548); settings: protein: recombinant; tags: N-terminal GST; dsDNA, one strand shown
T6 sequence: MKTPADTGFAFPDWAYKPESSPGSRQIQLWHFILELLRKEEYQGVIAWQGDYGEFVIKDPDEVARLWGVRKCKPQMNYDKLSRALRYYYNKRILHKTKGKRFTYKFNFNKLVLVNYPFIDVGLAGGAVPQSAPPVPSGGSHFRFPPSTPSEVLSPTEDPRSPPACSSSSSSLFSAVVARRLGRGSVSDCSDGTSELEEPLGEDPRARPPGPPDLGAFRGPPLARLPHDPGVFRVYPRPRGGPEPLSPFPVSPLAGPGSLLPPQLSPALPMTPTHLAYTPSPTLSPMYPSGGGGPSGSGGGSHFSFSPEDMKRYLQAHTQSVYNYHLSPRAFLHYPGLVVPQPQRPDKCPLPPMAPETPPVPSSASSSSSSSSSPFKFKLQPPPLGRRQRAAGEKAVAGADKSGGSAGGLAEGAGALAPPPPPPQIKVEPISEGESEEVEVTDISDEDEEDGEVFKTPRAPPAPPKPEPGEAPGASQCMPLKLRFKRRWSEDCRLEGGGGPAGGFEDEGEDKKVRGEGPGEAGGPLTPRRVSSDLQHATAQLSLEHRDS
Method in brief: as §1

[12] = target: T7, ETV3L (Homo sapiens, UniProt Q6ZN32 1-361); settings: protein: recombinant; tags: N-terminal GST; dsDNA, one strand shown
T7 sequence: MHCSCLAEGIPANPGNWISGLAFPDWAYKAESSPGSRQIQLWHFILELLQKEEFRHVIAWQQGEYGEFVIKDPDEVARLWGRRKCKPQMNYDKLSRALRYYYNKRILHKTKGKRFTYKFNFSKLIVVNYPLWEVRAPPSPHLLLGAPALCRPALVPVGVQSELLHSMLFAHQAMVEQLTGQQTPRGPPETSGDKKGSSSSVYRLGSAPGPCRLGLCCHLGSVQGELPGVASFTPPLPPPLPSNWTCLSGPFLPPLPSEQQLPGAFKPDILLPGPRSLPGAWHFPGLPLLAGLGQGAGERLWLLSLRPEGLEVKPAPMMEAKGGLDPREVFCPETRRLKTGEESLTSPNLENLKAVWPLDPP
Method in brief: as §1

[13] = target: T8, ETS2 (Homo sapiens, UniProt P15036 1-469); settings: protein: recombinant; tags: N-terminal GST; dsDNA, one strand shown
T8 sequence: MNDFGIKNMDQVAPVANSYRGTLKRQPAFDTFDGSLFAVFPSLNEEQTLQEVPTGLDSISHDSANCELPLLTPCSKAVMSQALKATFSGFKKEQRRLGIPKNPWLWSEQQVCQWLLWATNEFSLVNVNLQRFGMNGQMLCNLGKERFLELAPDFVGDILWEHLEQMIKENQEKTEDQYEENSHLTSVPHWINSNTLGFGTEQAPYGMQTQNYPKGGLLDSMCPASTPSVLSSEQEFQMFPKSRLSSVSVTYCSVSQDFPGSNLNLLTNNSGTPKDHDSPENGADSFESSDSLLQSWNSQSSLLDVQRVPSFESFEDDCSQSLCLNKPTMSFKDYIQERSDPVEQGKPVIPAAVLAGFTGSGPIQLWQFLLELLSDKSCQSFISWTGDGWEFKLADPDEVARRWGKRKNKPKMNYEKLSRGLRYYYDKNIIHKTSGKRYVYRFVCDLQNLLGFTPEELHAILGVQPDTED
Method in brief: as §1

[14] = target: T9, SPDEF (Homo sapiens, UniProt O95238 1-335); settings: protein: recombinant; tags: N-terminal GST; dsDNA, one strand shown
T9 sequence: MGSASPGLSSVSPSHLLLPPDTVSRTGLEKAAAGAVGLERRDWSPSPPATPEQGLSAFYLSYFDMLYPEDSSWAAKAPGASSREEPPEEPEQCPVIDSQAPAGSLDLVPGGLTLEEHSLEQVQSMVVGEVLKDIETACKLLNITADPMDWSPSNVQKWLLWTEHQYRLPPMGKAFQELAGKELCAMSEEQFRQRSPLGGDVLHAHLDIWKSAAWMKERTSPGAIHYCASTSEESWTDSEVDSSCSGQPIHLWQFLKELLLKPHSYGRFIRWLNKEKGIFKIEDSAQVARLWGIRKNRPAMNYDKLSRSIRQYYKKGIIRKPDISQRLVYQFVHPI
Method in brief: as §1

[15] = target: T10, ETV7 (Homo sapiens, UniProt Q9Y603 1-341); settings: protein: recombinant; tags: N-terminal GST; dsDNA, one strand shown
T10 sequence: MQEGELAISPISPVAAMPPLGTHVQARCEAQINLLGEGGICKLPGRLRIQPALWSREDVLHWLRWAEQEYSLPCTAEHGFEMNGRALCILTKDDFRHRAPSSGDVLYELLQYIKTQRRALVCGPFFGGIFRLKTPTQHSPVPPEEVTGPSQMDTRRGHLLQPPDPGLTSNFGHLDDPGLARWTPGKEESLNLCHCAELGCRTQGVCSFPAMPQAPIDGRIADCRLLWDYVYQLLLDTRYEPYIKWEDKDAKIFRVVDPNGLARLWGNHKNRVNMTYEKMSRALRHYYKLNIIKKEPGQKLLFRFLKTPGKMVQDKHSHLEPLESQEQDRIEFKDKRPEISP
Method in brief: as §1

[16] = target: T11, ELF5 (Homo sapiens, UniProt Q9UKW6-2 1-255); settings: protein: recombinant; tags: N-terminal GST; dsDNA, one strand shown
T11 sequence: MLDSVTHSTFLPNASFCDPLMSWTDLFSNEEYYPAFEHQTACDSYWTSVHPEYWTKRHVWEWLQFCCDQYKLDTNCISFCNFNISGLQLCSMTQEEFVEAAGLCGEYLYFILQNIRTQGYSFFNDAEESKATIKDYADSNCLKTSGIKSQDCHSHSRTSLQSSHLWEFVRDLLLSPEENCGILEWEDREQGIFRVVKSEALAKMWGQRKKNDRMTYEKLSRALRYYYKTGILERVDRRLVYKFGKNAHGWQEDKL
Method in brief: as §1

[17] = target: T12, ETV3 (Homo sapiens, UniProt P41162-2 1-143); settings: protein: recombinant; tags: N-terminal GST; dsDNA, one strand shown
T12 sequence: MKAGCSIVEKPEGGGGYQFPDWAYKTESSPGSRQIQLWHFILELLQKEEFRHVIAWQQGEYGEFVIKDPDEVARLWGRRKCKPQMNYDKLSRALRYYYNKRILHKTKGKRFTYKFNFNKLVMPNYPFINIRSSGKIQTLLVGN
Method in brief: as §1

[18] = target: ETV6 (Homo sapiens, UniProt P41212 1-452); settings: protein: recombinant; tags: N-terminal GST; dsDNA, one strand shown
Method in brief: as §1

Chain of CRX (O43186 whole entry): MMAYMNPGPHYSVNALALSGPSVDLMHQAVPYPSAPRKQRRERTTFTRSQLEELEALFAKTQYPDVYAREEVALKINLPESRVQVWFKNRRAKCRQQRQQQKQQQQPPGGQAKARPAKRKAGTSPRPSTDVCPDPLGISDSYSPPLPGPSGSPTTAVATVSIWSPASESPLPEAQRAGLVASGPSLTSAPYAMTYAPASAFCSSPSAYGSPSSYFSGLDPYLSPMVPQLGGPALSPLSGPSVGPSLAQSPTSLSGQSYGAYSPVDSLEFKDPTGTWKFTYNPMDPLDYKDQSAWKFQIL
Chain of HSF1 (Q00613 whole entry): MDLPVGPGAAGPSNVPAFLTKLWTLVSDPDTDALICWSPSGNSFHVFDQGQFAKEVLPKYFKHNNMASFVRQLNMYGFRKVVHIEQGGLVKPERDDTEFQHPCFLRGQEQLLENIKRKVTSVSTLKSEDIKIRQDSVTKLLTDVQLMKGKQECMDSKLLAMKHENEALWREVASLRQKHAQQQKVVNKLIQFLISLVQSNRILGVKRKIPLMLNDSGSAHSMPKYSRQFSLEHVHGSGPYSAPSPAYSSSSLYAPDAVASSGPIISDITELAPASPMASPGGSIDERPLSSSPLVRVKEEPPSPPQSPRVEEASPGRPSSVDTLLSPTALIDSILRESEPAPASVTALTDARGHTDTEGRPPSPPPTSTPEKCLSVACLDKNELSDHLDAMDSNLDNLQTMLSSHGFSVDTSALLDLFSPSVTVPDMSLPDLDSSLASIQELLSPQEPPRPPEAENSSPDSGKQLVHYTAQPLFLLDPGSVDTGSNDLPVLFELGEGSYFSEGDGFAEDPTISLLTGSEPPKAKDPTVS
Chain of ETV5 (P41161 whole entry): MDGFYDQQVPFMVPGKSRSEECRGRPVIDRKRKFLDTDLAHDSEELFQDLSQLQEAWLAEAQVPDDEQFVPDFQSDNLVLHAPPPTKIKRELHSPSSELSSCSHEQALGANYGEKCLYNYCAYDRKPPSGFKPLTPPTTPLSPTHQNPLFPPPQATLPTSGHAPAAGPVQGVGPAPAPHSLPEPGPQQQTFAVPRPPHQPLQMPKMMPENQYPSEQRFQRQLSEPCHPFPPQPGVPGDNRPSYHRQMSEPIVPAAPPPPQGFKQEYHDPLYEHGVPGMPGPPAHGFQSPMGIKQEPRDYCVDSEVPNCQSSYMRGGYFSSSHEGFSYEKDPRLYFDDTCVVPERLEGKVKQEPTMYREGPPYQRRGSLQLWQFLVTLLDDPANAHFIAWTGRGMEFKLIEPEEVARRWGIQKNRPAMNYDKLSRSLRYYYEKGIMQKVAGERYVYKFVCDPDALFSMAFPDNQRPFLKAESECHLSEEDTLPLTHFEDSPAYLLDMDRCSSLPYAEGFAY
Chain of ETV1 (P50549 whole entry): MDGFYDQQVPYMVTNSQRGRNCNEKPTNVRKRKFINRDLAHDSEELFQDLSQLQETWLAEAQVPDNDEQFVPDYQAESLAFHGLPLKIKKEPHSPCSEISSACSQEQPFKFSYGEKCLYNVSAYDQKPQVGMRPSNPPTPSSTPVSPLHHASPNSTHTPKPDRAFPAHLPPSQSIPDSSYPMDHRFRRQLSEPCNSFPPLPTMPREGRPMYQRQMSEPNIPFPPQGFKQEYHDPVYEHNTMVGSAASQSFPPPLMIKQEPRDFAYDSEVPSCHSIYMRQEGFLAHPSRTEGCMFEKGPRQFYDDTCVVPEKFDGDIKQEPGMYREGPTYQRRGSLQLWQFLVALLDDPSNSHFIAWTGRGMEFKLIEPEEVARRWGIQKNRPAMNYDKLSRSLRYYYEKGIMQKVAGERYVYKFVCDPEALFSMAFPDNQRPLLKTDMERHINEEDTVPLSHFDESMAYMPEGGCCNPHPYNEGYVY
Chain of ELF4 (Q99607 whole entry): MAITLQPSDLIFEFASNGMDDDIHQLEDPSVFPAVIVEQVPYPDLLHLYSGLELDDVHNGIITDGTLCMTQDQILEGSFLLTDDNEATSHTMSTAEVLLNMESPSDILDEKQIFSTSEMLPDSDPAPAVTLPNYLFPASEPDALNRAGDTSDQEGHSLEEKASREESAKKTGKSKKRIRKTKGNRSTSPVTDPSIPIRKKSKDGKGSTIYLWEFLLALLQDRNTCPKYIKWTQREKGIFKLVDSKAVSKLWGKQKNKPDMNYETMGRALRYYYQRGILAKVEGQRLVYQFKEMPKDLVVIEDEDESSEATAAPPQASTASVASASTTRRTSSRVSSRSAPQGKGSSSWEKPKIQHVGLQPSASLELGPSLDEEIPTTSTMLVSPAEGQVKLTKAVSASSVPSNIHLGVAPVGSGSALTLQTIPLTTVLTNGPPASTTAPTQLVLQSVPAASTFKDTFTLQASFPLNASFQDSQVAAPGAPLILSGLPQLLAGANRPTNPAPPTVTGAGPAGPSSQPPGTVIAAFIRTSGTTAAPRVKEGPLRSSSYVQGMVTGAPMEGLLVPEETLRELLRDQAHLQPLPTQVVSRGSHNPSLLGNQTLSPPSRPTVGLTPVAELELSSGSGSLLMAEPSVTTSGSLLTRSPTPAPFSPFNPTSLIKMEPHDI
Chain of ETV6 (P41212 whole entry): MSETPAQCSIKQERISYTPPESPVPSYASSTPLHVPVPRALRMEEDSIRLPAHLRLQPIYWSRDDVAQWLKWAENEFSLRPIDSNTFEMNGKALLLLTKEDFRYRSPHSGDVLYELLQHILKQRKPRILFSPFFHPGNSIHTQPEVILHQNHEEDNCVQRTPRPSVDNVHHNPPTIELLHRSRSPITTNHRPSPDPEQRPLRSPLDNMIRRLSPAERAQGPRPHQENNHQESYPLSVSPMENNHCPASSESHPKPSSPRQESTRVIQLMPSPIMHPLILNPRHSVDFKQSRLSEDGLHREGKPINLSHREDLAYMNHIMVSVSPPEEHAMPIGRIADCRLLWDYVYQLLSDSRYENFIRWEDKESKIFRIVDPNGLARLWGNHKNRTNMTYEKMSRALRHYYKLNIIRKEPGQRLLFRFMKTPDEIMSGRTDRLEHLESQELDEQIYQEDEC

GGACCT
binding signal [1]: 1.47 fold enrichment (6-mer frequency, TF over GST control)
binding signal [2]: 1.37 fold enrichment (6-mer frequency, TF over GST control)
binding signal [3]: 1.18 fold enrichment (6-mer frequency, TF over GST control)
binding signal [4]: 1.46 fold enrichment (6-mer frequency, TF over GST control)
binding signal [5]: 1.42 fold enrichment (6-mer frequency, TF over GST control)
binding signal [6]: 1.31 fold enrichment (6-mer frequency, TF over GST control)
binding signal [7]: 1.57 fold enrichment (6-mer frequency, TF over GST control)
binding signal [8]: 1.14 fold enrichment (6-mer frequency, TF over GST control)
binding signal [9]: 1.1 fold enrichment (6-mer frequency, TF over GST control)
binding signal [10]: 1.28 fold enrichment (6-mer frequency, TF over GST control)
binding signal [11]: 1.31 fold enrichment (6-mer frequency, TF over GST control)
binding signal [12]: 1.43 fold enrichment (6-mer frequency, TF over GST control)
binding signal [13]: 1.41 fold enrichment (6-mer frequency, TF over GST control)
binding signal [14]: 1.53 fold enrichment (6-mer frequency, TF over GST control)
binding signal [15]: 1.34 fold enrichment (6-mer frequency, TF over GST control)
binding signal [16]: 1.27 fold enrichment (6-mer frequency, TF over GST control)
binding signal [17]: 1.32 fold enrichment (6-mer frequency, TF over GST control)
binding signal [18]: 1.34 fold enrichment (6-mer frequency, TF over GST control)
